Measured values taken from PubChem BioAssay AID1159580 (chemical genetic matrix, 2015).
Out of some 5,500 compounds screened, about 2,000 (36%) were called active. About 18% were inconclusive and are not listed. Cut-off read from the data, not from the text of the source: active = normalized growth mostly below about 0.91 (no sharp cut-off); inconclusive = no clear call, values can overlap the other calls; inactive = mostly above about 0.92. The list shows a part of the results.

Experiment: chemical genetic growth profiling, strain panel (AID 1159580);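 note: tested at 20 µM; growth read once vehicle control cultures reached saturation at 30 °C; 1 = growth at the plate median or of vehicle wells; lower values mean less growth of the strain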
Settings: growth OD

Measured: normalized growth

CN1C[C@H](C(=O)N[C@]2(C)O[C@@]3(O)[C@@H]4CCCN4C(=O)[C@H](Cc4ccccc4)N3C2=O)C[C@@H]2c3cccc4[nH]cc(c34)C[C@H]21
inactive: S. cerevisiae deletion strains, locus YKL009W, strain mrt4, hits give low values 0.97 | S. cerevisiae deletion strains, locus YKL068W, hits give low values 0.989 | S. cerevisiae deletion strains, locus YKL085W, strain MDH1 (second series), hits give low values 0.987 | S. cerevisiae deletion strains, locus YKL085W, strain MDH1, hits give low values 0.987 | S. cerevisiae deletion strains, locus YKL160W, strain elf1, hits give low values 0.928 | S. cerevisiae deletion strains, locus YKL190W, strain CNB1, hits give low values 0.992 | S. cerevisiae deletion strains, locus YKR001C, strain vps1, hits give low values 1 | S. cerevisiae deletion strains, locus YKR026C, strain gcn3, hits give low values 0.996 | S. cerevisiae deletion strains, locus YKR091W, strain srl3, hits give low values 0.983 | S. cerevisiae deletion strains, locus YLL001W, strain dnm1, hits give low values 0.92 | S. cerevisiae deletion strains, locus YLL026W, hits give low values 0.988 | S. cerevisiae deletion strains, locus YLL041C, strain sdh2, hits give low values 0.997 | S. cerevisiae deletion strains, locus YLR027C, strain aat2, hits give low values 0.992 | S. cerevisiae deletion strains, locus YLR039C, strain RIC1, hits give low values 1.06 | S. cerevisiae deletion strains, locus YLR058C, strain SHM2, hits give low values 0.957 | S. cerevisiae deletion strains, locus YLR102C, strain apc9, hits give low values 0.974 | S. cerevisiae deletion strains, locus YLR113W, strain HOG1, hits give low values 1.07 | S. cerevisiae deletion strains, locus YLR221C, strain rsa3, hits give low values 0.997 | S. cerevisiae deletion strains, locus YLR258W, strain gsy2, hits give low values 1.01 | S. cerevisiae deletion strains, locus YLR262C, strain YPT6 (second series), hits give low values 0.973 | S. cerevisiae deletion strains, locus YLR262C, strain YPT6, hits give low values 1.06 | S. cerevisiae deletion strains, locus YLR268W, strain sec22, hits give low values 0.973 | S. cerevisiae deletion strains, locus YLR320W, strain mms22, hits give low values 0.969 | S. cerevisiae deletion strains, locus YLR330W, strain CHS5, hits give low values 0.984 | S. cerevisiae deletion strains, locus YLR342W, strain FKS1 (second series), hits give low values 0.906 | S. cerevisiae deletion strains, locus YLR342W, strain FKS1, hits give low values 1.01 | S. cerevisiae deletion strains, locus YLR357W, strain rsc2, hits give low values 0.957 | S. cerevisiae deletion strains, locus YLR370C, strain arc18, hits give low values 0.987 | S. cerevisiae deletion strains, locus YLR371W, strain rom2, hits give low values 0.974 | S. cerevisiae deletion strains, locus YLR384C, strain iki3, hits give low values 1.01 | S. cerevisiae deletion strains, locus YML016C, strain PPZ1, hits give low values 0.979 | S. cerevisiae deletion strains, locus YML032C, strain rad52, hits give low values 0.979 | S. cerevisiae deletion strains, locus YML120C, strain ndi1, hits give low values 0.95 | S. cerevisiae deletion strains, locus YML124C, strain tub3, hits give low values 0.982 | S. cerevisiae deletion strains, locus YMR058W, strain fet3, hits give low values 0.965 | S. cerevisiae deletion strains, locus YMR078C, strain ctf18, hits give low values 0.963 | S. cerevisiae deletion strains, locus YMR125W, strain sto1, hits give low values 0.921 | S. cerevisiae deletion strains, locus YMR129W, hits give low values 0.989 | S. cerevisiae deletion strains, locus YMR205C, strain PFK2, hits give low values 0.946 | S. cerevisiae deletion strains, locus YMR223W, strain ubp8, hits give low values 0.941 | S. cerevisiae deletion strains, locus YMR231W, strain pep5, hits give low values 1.01 | S. cerevisiae deletion strains, locus YMR263W, strain SAP30, hits give low values 0.959 | S. cerevisiae deletion strains, locus YMR307W, strain GAS1, hits give low values 0.821 | S. cerevisiae deletion strains, locus YNL067W, strain RPL9B, hits give low values 0.961 | S. cerevisiae deletion strains, locus YNL071W, strain lat1, hits give low values 0.994 | S. cerevisiae deletion strains, locus YNL128W, strain TEP1, hits give low values 0.96 | S. cerevisiae deletion strains, locus YNL153C, strain GIM3, hits give low values 0.965 | S. cerevisiae deletion strains, locus YNL183C, strain NPR1, hits give low values 0.98 | S. cerevisiae deletion strains, locus YNL209W, strain ssb2, hits give low values 0.981 | S. cerevisiae deletion strains, locus YNL233W, strain BNI4, hits give low values 0.933 | S. cerevisiae deletion strains, locus YNL248C, strain rpa49, hits give low values 0.933 | S. cerevisiae deletion strains, locus YNL250W, strain rad50, hits give low values 0.984 | S. cerevisiae deletion strains, locus YNL271C, strain bni1, hits give low values 0.974 | S. cerevisiae deletion strains, locus YNL298W, strain CLA4, hits give low values 0.985 | S. cerevisiae deletion strains, locus YNL307C, strain MCK1, hits give low values 0.967 | S. cerevisiae deletion strains, locus YNL322C, strain KRE1 (second series), hits give low values 0.989 | S. cerevisiae deletion strains, locus YNL322C, strain KRE1, hits give low values 0.996 | S. cerevisiae deletion strains, locus YNR049C, strain mso1, hits give low values 0.983 | S. cerevisiae deletion strains, locus YNR052C, strain pop2, hits give low values 0.972 | S. cerevisiae deletion strains, locus YOL006C, strain TOP1, hits give low values 0.79 | S. cerevisiae deletion strains, locus YOL012C, strain htz1 0.956 | S. cerevisiae deletion strains, locus YOL147C, strain pex11, hits give low values 0.975 | S. cerevisiae deletion strains, locus YOR001W, strain rrp6, hits give low values 1.05 | S. cerevisiae deletion strains, locus YOR061W, strain CKA2, hits give low values 0.986 | S. cerevisiae deletion strains, locus YOR069W, strain VPS5, hits give low values 0.989 | S. cerevisiae deletion strains, locus YOR070C, strain gyp1, hits give low values 1 | S. cerevisiae deletion strains, locus YOR080W, strain dia2, hits give low values 0.996 | S. cerevisiae deletion strains, locus YOR083W, strain WHI5, hits give low values 0.931 | S. cerevisiae deletion strains, locus YOR106W, strain vam3, hits give low values 0.914 | S. cerevisiae deletion strains, locus YOR136W, strain idh2, hits give low values 0.977 | S. cerevisiae deletion strains, locus YOR144C, strain elg1, hits give low values 0.985 | S. cerevisiae deletion strains, locus YOR184W, strain ser1, hits give low values 0.943 | S. cerevisiae deletion strains, locus YOR231W, strain MKK1, hits give low values 1.05 | S. cerevisiae deletion strains, locus YOR265W, strain rbl2, hits give low values 0.994 | S. cerevisiae deletion strains, locus YOR270C, strain vph1, hits give low values 0.909 | S. cerevisiae deletion strains, locus YOR290C, strain snf2, hits give low values 0.962 | S. cerevisiae deletion strains, locus YOR316C, strain cot1, hits give low values 0.971 | S. cerevisiae deletion strains, locus YPL051W, strain arl3, hits give low values 0.992 | S. cerevisiae deletion strains, locus YPL055C, strain LGE1, hits give low values 0.91 | S. cerevisiae deletion strains, locus YPL078C, strain atp4, hits give low values 0.926 | S. cerevisiae deletion strains, locus YPL106C, strain sse1, hits give low values 0.967 | S. cerevisiae deletion strains, locus YPL240C, strain hsp82, hits give low values 0.989 | S. cerevisiae deletion strains, locus YPL241C, strain CIN2, hits give low values 0.993 | S. cerevisiae deletion strains, locus YPL256C, strain CLN2, hits give low values 1.03 | S. cerevisiae deletion strains, locus YPR119W, strain clb2, hits give low values 0.967 | S. cerevisiae deletion strains, locus YPR141C, strain kar3, hits give low values 0.968 | S. cerevisiae deletion strains, locus YPR163C, strain tif3, hits give low values 0.989 | S. cerevisiae deletion strains, locus YPR167C, strain met16, hits give low values 0.969 | S. cerevisiae deletion strains, strain wtn01, hits give low values 0.965 | S. cerevisiae strains, strain wild type, hits give low values 0.986
active: S. cerevisiae deletion strains, locus YLR418C, strain cdc73, hits give low values 0.803
